Source: PubChem BioAssay AID1159580 (chemical genetic matrix, 2015)
Values joined by “and” are separate entries in the source; they are usually repeats but may differ in a detail not shown here. Identical values can stand only once. In all, about 5,500 compounds went through this assay and about 2,000 (36%) were called active. Roughly 18% stayed inconclusive and do not appear here. No stated cut-off is given here; in the data, active means normalized growth mostly below about 0.91 (no sharp cut-off); inconclusive means no clear call, values can overlap the other calls; inactive means mostly above about 0.92. The list shows a part of the results.

Test: chemical genetic growth profiling, strain panel (AID 1159580);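 further: tested at 20 µM; growth read once vehicle control cultures reached saturation at 30 °C; 1 = growth at the plate median or of vehicle wells; lower values mean less growth of the strain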
Conditions: S. cerevisiae deletion strains, growth OD

Measured: normalized growth

CC(=O)O[C@H]1C[C@@]2(C)[C@@H](C[C@@H](O)C3[C@]2(C)CC[C@H]2[C@H](C)[C@H](O)CC[C@]32C)/C1=C(/CCC=C(C)C)C(=O)O (stereo partly drawn)
inactive: locus YAL013W, strain DEP1, hits give low values 1.02 | locus YAL021C, strain ccr4, hits give low values 1.02 | locus YAL026C, strain drs2, hits give low values 1.01 | locus YAL030W, strain snc1, hits give low values 1.03 | locus YBL061C, strain skt5, hits give low values 1.04 | locus YBR009C, strain hhf1, hits give low values 1.02 | locus YBR021W, strain FUR4, hits give low values 1.04 | locus YBR023C, strain chs3, hits give low values 1.04 | locus YBR171W, strain sec66, hits give low values 1.01 | locus YBR229C, strain ROT2, hits give low values 1.01 | locus YBR231C, strain swc5, hits give low values 0.988 | locus YBR279W, strain paf1, hits give low values 1.03 | locus YCL011C, strain gbp2, hits give low values 1.01 | locus YCL016C, strain dcc1, hits give low values 1.05 | locus YCL029C, strain bik1, hits give low values 1.03 | locus YCL061C, strain MRC1, hits give low values 1.02 | locus YCL069W, strain vba3, hits give low values 1.01 | locus YCR088W, strain abp1, hits give low values 1.01 | locus YDL005C, strain med2, hits give low values 1.04 | locus YDL035C, strain GPR1, hits give low values 0.989 | locus YDL040C, strain nat1, hits give low values 1.02 | locus YDL074C, strain BRE1, hits give low values 1.03 | locus YDL101C, strain DUN1, hits give low values 1.01 | locus YDL134C, strain PPH21, hits give low values 1 | locus YDL185W, strain tfp1, hits give low values 1.01 | locus YDL192W, strain arf1, hits give low values 1.03 | locus YDR001C, strain nth1, hits give low values 1 | locus YDR069C, strain doa4, hits give low values 1.03 | locus YDR101C, strain arx1, hits give low values 1.02 | locus YDR137W, strain rgp1, hits give low values 1 | locus YDR150W, strain NUM1, hits give low values 1.02 | locus YDR159W, strain sac3, hits give low values 0.989 | locus YDR162C, strain NBP2, hits give low values 1 | locus YDR195W, strain ref2 1.03 | locus YDR297W, strain sur2, hits give low values 1.02 | locus YDR318W, strain mcm21, hits give low values 1.03 | locus YDR334W, strain swr1, hits give low values 1.02 | locus YDR335W, strain msn5, hits give low values 1.04 | locus YDR388W, hits give low values 1.04 | locus YDR392W, strain spt3, hits give low values 0.998 | locus YDR502C, strain sam2, hits give low values 1.04 | locus YEL003W, strain gim4, hits give low values 0.998 | locus YEL037C, strain rad23, hits give low values 1 | locus YEL061C, strain CIN8 (second series), hits give low values 1.01 | locus YEL061C, strain CIN8, hits give low values 1.01 | locus YER015W, strain faa2, hits give low values 1.03 | locus YER016W, strain bim1, hits give low values 1.01 | locus YER110C, hits give low values 1.02 | locus YER111C, strain swi4, hits give low values 1.03 | locus YER155C, strain BEM2 (second series), hits give low values 1.01 | locus YER155C, strain BEM2, hits give low values 1.01 | locus YER167W, strain BCK2, hits give low values 1.02 | locus YFR010W, strain ubp6, hits give low values 1.02 | locus YGL078C, strain dbp3, hits give low values 1.04 | locus YGL086W, strain mad1, hits give low values 1.01 | locus YGL167C, strain pmr1, hits give low values 1.02 | locus YGL173C, strain kem1, hits give low values 1.01 | locus YGL227W, strain vid30, hits give low values 1.01 | locus YGL240W, strain doc1, hits give low values 1.01 | locus YGL248W, strain PDE1, hits give low values 1.01 | locus YGL253W, strain hxk2, hits give low values 1.01 | locus YGR078C, strain PAC10, hits give low values 1.02 | locus YGR135W, strain pre9, hits give low values 1.06 | locus YGR229C, strain SMI1, hits give low values 1.02 | locus YGR252W, strain gcn5, hits give low values 1.02 | locus YHR013C, strain ard1, hits give low values 1.08 | locus YHR027C, strain rpn1, hits give low values 1.03 | locus YHR030C, strain SLT2, hits give low values 1.02 and 0.951 | locus YHR079C, strain IRE1 (second series), hits give low values 1.01 | locus YHR079C, strain IRE1, hits give low values 0.959 | locus YHR094C, strain hxt1, hits give low values 1.03 | locus YHR129C, strain ARP1, hits give low values 1.01 | locus YHR142W, strain chs7, hits give low values 1.04 | locus YHR200W, strain rpn10, hits give low values 1.05 | locus YIL066C, strain RNR3, hits give low values 1.01 | locus YIL073C, strain SPO22, hits give low values 1.03 | locus YIL125W, strain kgd1, hits give low values 1.03 | locus YIR030C, strain dcg1, hits give low values 1.04 | locus YJL092W, strain hpr5, hits give low values 1.01 | locus YJL095W, strain BCK1 (second series), hits give low values 1.03 | locus YJL095W, strain BCK1, hits give low values 1.03 and 0.977 | locus YJL115W, strain asf1, hits give low values 1.03 | locus YJL129C, strain trk1, hits give low values 1.03 | locus YJL134W, strain LCB3, hits give low values 1.01 | locus YJL154C, strain vps35, hits give low values 0.993 | locus YJL164C, strain tpk1, hits give low values 1.06 | locus YJL166W, strain qcr8, hits give low values 1.08 | locus YJL168C, strain set2, hits give low values 1.02
